# Source: PubChem (several laboratories)
# SUMO Mot1 rescue: inhibitors of SUMOylation pathway: yeast Mot1-301 growth rescue; S. cerevisiae Mot1-301 growth rescue, ATP luminescence, 38.5C; percent above DMSO median, 100 means doubled; actives 1% (n = 320,000); AID 2716; growth rescue, % at 18.8 µM;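 active = every valid replicate shows activation above 250% relative to neutral control wells; inactive = the rest, any valid replicate at or below 250%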
# JMJD2C inh: human JMJD2C demethylase inhibition | Q9H3R0 | GST-JMJD2C(1-420) H3K9me3 demethylation, DELFIA europium | inhibition, % at 2.35 µM | actives 0.069% (n = 330,000) | AID 2099;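 active = more than half of a compound's replicate wells show inhibition beyond 50%, single wells judged on their own value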;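 also: signal counts dimethyl H3K9 product captured on neutravidin plate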
# p-CIP stab down: p/CIP protein destabilization. F442A p/CIP-EGFP cells, EGFP fluorescence, 16 h. decrease of EGFP signal, % at 10 µM. actives 0.01% (n = 290,000). AID 1984;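 active = EGFP signal decrease of at least 30% at 10 µM or well 3 SD below plate mean, unless failing retest; inactive = the rest, including hits failing retest or dose response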
# Target sequence (Q05BA5 1-1403): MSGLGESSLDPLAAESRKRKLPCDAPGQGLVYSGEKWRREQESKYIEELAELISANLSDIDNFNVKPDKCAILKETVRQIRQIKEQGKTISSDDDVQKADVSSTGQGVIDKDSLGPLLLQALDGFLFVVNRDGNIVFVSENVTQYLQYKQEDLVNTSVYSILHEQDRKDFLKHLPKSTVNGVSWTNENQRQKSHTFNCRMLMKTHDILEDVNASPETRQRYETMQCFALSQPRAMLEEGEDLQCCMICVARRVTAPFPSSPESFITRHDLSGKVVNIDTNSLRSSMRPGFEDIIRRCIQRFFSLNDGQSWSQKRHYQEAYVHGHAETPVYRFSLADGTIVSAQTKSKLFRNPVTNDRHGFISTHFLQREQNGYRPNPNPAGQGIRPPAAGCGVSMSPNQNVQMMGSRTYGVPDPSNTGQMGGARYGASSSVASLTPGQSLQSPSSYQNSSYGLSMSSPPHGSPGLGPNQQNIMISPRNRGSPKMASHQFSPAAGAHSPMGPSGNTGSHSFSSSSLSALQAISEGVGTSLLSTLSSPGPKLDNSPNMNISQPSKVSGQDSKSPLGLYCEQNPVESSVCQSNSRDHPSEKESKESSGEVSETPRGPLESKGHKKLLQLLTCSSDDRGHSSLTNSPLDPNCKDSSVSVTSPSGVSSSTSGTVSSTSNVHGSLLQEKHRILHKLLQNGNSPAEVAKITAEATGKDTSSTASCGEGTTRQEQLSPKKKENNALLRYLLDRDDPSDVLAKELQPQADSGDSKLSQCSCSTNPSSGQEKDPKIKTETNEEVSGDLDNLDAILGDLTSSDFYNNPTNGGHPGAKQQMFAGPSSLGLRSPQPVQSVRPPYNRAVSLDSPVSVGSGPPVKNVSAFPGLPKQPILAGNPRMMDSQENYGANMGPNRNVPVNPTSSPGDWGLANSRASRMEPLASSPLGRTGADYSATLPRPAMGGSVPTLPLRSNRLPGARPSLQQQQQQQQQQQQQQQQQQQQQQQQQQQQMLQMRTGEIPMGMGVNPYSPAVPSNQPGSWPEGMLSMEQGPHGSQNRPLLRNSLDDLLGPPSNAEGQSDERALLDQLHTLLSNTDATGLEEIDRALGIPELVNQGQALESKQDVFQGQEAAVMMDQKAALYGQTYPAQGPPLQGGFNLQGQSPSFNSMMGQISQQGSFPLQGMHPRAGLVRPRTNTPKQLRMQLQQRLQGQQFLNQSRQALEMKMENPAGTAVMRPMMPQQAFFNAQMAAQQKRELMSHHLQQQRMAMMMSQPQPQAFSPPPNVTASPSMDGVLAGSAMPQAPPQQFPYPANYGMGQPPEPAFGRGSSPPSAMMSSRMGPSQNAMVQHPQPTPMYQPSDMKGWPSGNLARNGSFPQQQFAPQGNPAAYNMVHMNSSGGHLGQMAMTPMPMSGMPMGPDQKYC
# PHOSPHO1 inh: blocks human PHOSPHO1 phosphatase activity. Q8TCT1. recombinant PHOSPHO1, absorbance phosphatase assay. inhibition, % at 13.3 µM. actives 1.1% (n = 290,000); in the data active = inhibition above about 60%
# HDAC3 inhib: blocks human histone deacetylase 3. O15379. recombinant HDAC3, fluorogenic peptide/trypsin coupled, fluorescence. inhibition, % at 8.3 µM. actives 0.15% (n = 320,000). AID 2718; in the data active = inhibition above about 26%, passing the limit was not always enough
# PvdQ inh: P. aeruginosa PvdQ acylase inhibition; purified PvdQ acylase, fluorescence plate reader; inhibition, % at 10 µM; actives 0.063% (n = 340,000); AID 488965; in the data active = inhibition above about 30%, passing the limit was not always enough
# A number is an active result; n = inactive; u = inconclusive; x = not tested or not shown. Hits are enriched below; roughly 2.2% of the tested compounds scored in any of these assays.
SMILES,SUMO Mot1 rescue,JMJD2C inh,p-CIP stab down,PHOSPHO1 inh,HDAC3 inhib,PvdQ inh
COc1cc(C2c3cc(O)c(OC)cc3CC(C(=O)O)C2CO)ccc1O (centres undefined),x,x,x,x,x,n
CCOc1ccc(NC(=S)N2CCN(S(=O)(=O)c3ccc(C)cc3)CC2)cc1,n,n,n,n,n,n
CCN(CC)S(=O)(=O)c1ccc(OC)c(NC(=O)Cn2cnc3c2c(=O)n(C)c(=O)n3C)c1,n,n,n,n,n,n
Cc1nnc(NC(=O)CCSc2ccc(Cl)cc2)s1,n,n,n,60.0,n,n
C/C(N)=C(/C#N)C(=O)CSc1nc(C2CCCCC2)n(-c2ccccc2)n1,n,n,n,n,n,n
Cc1ccc(C(=O)NCC(=O)N2CCC(Cc3ccccc3)CC2)cc1,n,n,n,63,n,n
CCOC(=O)CCSc1n[nH]c(=S)s1,n,n,n,n,n,n
Cc1ccc(C(=O)CSc2nnc(CNc3ccc(C)cc3C)n2Cc2ccco2)cc1,n,n,n,n,n,n
O=C(c1cccc(Br)c1)N1CCN(S(=O)(=O)N2CCOCC2)CC1,333.0,n,n,n,n,n
COc1ccc(C(=O)NNC(=S)NC(=O)c2cccnc2)cc1,n,n,n,n,u,n
CNc1nc(N)c([N+](=O)[O-])c(Nc2ccccc2OC)n1,n,n,n,n,n,n
CC(C)c1nc(SCC(=O)Nc2ccc(C(=O)O)cc2)c2c3c(sc2n1)CCCC3,n,n,n,n,n,n
Cc1ccc(C(=O)NC2CC(C)(C)NC(C)(C)C2)cc1S(=O)(=O)N1CCCCC1,n,n,x,x,x,n
O=CC1=C(c2ccccc2)Oc2ccccc2O1,n,n,n,n,n,81.6
O=[N+]([O-])c1ccccc1/C=C/C=N/n1c(-c2ccccc2)n[nH]c1=S,x,n,n,n,n,n
Cc1[nH][nH]c(=O)c1C(c1c(C)[nH][nH]c1=O)c1cn(Cc2cccc3ccccc23)c2ccccc12,n,68,n,n,n,n
COc1ccc(C(=O)C[N+]2(C)CCOCC2)cc1,n,n,n,80.2,n,n
COC(=O)C1=C(C)N(C)C(=S)N(C)C1c1cccc(Br)c1 (centres undefined),n,n,n,n,n,n
COc1ccc(C(=O)Nc2cc(C)nn2-c2ccc(F)cc2)cc1,n,n,n,n,n,n
Cc1ccc(-c2nc(NC(=O)CSc3cc(C)c4ccccc4n3)ns2)cc1,n,n,n,60.5,n,n
CCCCCCCCCCOC(=O)Cn1c(COc2ccccc2)[n+](C)c2ccccc21,n,n,n,n,n,n
COc1ccc(C=O)cc1Oc1nc(Cl)ncc1F,n,n,n,n,n,n
N#Cc1c(Sc2ncc(C(F)(F)F)cc2Cl)nsc1C/C=N\OCc1c(F)cccc1Cl,n,n,n,78.7,n,n
COc1ccc(-c2cnn3c4c(c(C)nc23)CCN4C(C)C)cc1OC,n,n,n,62,n,n
COc1cc(NC(=O)COC(=O)CCCC2=NS(=O)(=O)c3ccccc3N2)cc(OC)c1,333,n,n,n,n,n
SMILES,SUMO Mot1 rescue,JMJD2C inh,p-CIP stab down,PHOSPHO1 inh,HDAC3 inhib,PvdQ inh
CC1(C)CC(=O)C2=C(C1)Oc1ncn(CCCO)c(=N)c1C2c1ccccc1 (centres undefined),n,n,n,n,n,n
N#Cc1ccccc1OCC(=O)OCCCOC(=O)COc1ccccc1C#N,299.9,n,n,n,n,n
Cc1ccc(-c2nc3ccccc3nc2-c2ccccc2)cc1,n,n,n,n,n,n
Oc1c(C=C2N=c3ccccc3=N2)sc(=S)n1-c1ccccc1,n,n,n,n,n,n
O=C(COC(=O)c1ccc2c(c1)OCCO2)Nc1cc(Cl)ccc1Cl,321,n,n,n,n,n
COc1cccc(S(=O)(=O)NCc2ccc(C(=O)N3CCN(c4ccccc4)CC3)cc2)c1,n,n,n,n,n,n
CC(c1ccco1)N(C(=O)c1ccccc1NS(=O)(=O)c1cc([N+](=O)[O-])ccc1Cl)c1ccccn1 (centres undefined),402,n,n,n,u,n
CS(=O)(=O)N1CCC(C(=O)NCc2ccc(Cl)cc2Cl)CC1,n,n,n,n,n,n
O=C(COc1ccc2c3c(c(=O)oc2c1)CCC3)NCCCN1CCOCC1,n,n,n,61.6,n,n
Cc1cc(C(=O)O)cc(Br)c1N,326.4,n,n,n,n,n
COc1ccc(C(=O)NC2CCCc3c2cnn3-c2cccc(C)c2C)o1 (centres undefined),n,n,n,64,n,n
CCc1nnc(NC(=O)CSc2nnc(Cc3ccc(OC)cc3)o2)s1,n,n,n,n,n,n
COc1ccc(CNCc2cccc(Cl)c2)cc1,n,n,n,n,n,43
Cc1ccc(C(=O)Nc2cc3[nH]c(=O)oc3cc2C)cc1,303,n,n,n,n,n
CC(NC(=O)c1cc(-c2ccccn2)nc2ccc(Cl)cc12)C1CCCO1 (centres undefined),n,n,n,n,n,n
C=CC[C@H](CC(=O)N(CCO)Cc1ccccc1)C(=O)N[C@@H](COC(=O)[C@@H](CC=C)CC(=O)OC(C)(C)C)Cc1c[nH]c2ccccc12,n,x,x,x,39.9,n
CC(=O)N1c2ccc(S(=O)(=O)N3CCC(C(=O)Nc4ccc(C)cn4)CC3)cc2CC1C (centres undefined),n,n,n,n,n,n
O=C(CO/N=C/c1cccc([N+](=O)[O-])c1)Nc1ccc2ccccc2c1,338,n,n,n,n,n
O=C(COC(=O)C1CC2CCCC(C1)C2=O)NNC(=O)c1ccc([N+](=O)[O-])cc1 (centres undefined),n,n,x,x,n,n
Cc1csc(SCC(=O)c2cc(C)n(Cc3cccs3)c2C)n1,n,n,n,91.1,n,n
Cc1ccccc1OCC(=O)NNC(=O)c1cc(S(=O)(=O)N2CCOCC2)ccc1N1CCCC1,n,n,x,x,n,n
N#Cc1cc([N+](=O)[O-])ccc1N1CCCC1,n,n,n,n,n,89.5
Cc1ccc(OCc2nnc(SCC(=O)c3ccccc3)n2Cc2ccco2)cc1,n,n,n,92.1,n,n
O=C1/C(=C/c2ccc(Br)cc2)Oc2cc(O)ccc21,n,n,n,n,n,n
C/C(=N\Nc1ccc([N+](=O)[O-])cc1)c1ccc(O)cc1,337.2,n,n,n,n,n
SMILES,SUMO Mot1 rescue,JMJD2C inh,p-CIP stab down,PHOSPHO1 inh,HDAC3 inhib,PvdQ inh
CCn1nc(C(=O)NNS(=O)(=O)c2ccc(C)cc2)c2ccccc2c1=O,n,n,x,x,n,n
Cc1cc2nnc(SC3CCOC3=O)n2c2ccccc12 (centres undefined),n,n,n,74,n,n
Cc1cc(NC(=O)c2ccc(Br)c([N+](=O)[O-])c2)no1,n,n,n,n,n,64.0
COc1ccc(CN2CCCCC2C)cc1C (centres undefined),n,n,n,n,n,n
CCOc1ccc(NC(=O)CN(C)C(=O)CC(NC(=O)c2ccccc2)c2ccccc2)cc1OCC (centres undefined),n,n,x,x,n,n
COCCn1c(=S)[nH]c2ccc(N(C)C)cc2c1=O,n,n,n,98,n,n
CC(=O)c1sc(N/N=C2\CC3CC2C(C)C3(C)C)nc1C (centres undefined),n,n,n,n,n,n
COCC(C)n1c(C)cc(C(=O)CSc2nnc(Nc3ccccc3F)s2)c1C (centres undefined),n,n,n,80,n,n
